# Screening results from PubChem BioAssay.
# HIV RNase H inh-1 = blocks HIV-1 RNase H cleavage of RNA/DNA duplex; P04585; RT-RNase H RNA/DNA duplex cleavage, fluorescence; inhibition, % at 10 µM; 65,000 tested, 1.9% active; AID 565; in the data active = inhibition above about 50%
# RmlC RmlD mix = RmlC/RmlD inhibition, mixture screen; RmlC/RmlD coupled enzyme inhibition, 384-well mixture HTS; inhibition, % at 5.5 µM; 110,000 tested, 0.39% active; AID 1532; in the data active = inhibition above about 30%, passing the limit was not always enough; inconclusive = no clear call, values can overlap the other calls
# HIV RNase H inh-2 = confirmation of HIV-1 reverse transcriptase RNase H inhibitors; shares compounds with HIV RNase H inh-1; Recombinant RT RNase H, fluorescent RNA/DNA duplex cleavage; inhibition, % at 10 µM; 1,000 tested, 39% active; AID 651; in the data active = inhibition above about 48%; inconclusive = no clear call, values can overlap the other calls
# Active calls of the source: *; i = inactive; ? = inconclusive; . = no result given. Many of the other results were omitted from the sample, so hits are more common in it than they were.
SMILES,HIV RNase H inh-1,RmlC RmlD mix,HIV RNase H inh-2
Cc1cccc(-c2nnc3n2N=C(c2ccc(Br)cc2)CS3)c1,40,7,.
CC1Oc2ccccc2N(Cc2ccccc2F)C1=O (stereo not drawn),90*,-25,12
CCn1c(SCC(=O)Nc2ccc3c(c2)OCCO3)nnc1-c1ccco1,-1,-14,.
Cc1ccc(-c2cc(C(=O)Nc3cccnc3)c3ccccc3n2)o1,69*,-21,32
O=C(Nc1ncnc2c1ncn2C1OC(COC(=O)c2ccccc2)C(F)C1O)c1ccccc1 (stereo not drawn),1,-5,.
O=P1(Nn2cnnc2)C=C(c2ccccc2)OC(c2ccccc2)=C1,-3,-7,.
O=C(CSc1nnc(NCc2ccccc2)s1)c1ccco1,-35,-1,.
Cc1c(CCC(=O)O)c(=O)oc2cc3occ(-c4ccc(F)cc4)c3cc12,-27,-6,.
CC1(C)N([O-])C2=C(c3ccccc3C2=O)[N+](=O)C1(C)C,.,8,.
O=C1CC(N2CCN(c3ccc(O)cc3)CC2)C(=O)N1Cc1cccs1 (stereo not drawn),81*,-5,20
O=C(c1cc(-c2cccs2)on1)N1CCN(c2ccccc2)CC1,57*,.,.
O=C(Sc1nnnn1C1CCCCC1)c1cccs1,62*,7,40
NC(=O)N1CC(O)CC1C(=O)Nc1ccc(Cl)c(Cl)c1 (stereo not drawn),-1,-15,.
COc1ccc(-n2c(CNC(=O)c3cc(OC)c(OC)c(OC)c3)n[nH]c2=S)cc1,-1,-4,.
CC1CCN(c2nc3c(c(=O)[nH]c(=O)n3C)n2CCSc2nc3ccccc3o2)CC1,-2,-15,.
Cc1cc(C)c2oc(-c3ccc(Cl)c(NC(=O)c4ccc(C#N)cc4F)c3)nc2c1,90*,.,73*
Cc1ccccc1NC(=O)c1c(O)c2cccc3c2n(c1=O)CC3,52*,.,97*
Cc1ccc(-c2nc3cnccn3c2Nc2ccccc2)o1,88*,-63,25
COc1ccc(C)cc1NC(=O)C(=O)NNC(=O)c1ccco1,.,-16,.
CCn1c(O)c(C=Nc2ccccc2)oc1=S,54*,-16,.
CCCC(C(=O)NC1CCCCC1)N(CC1CCCO1)C(=O)CNS(=O)(=O)c1ccc(F)cc1 (stereo not drawn),58*,-6,12
COc1ccc(NC(=O)N2CCC(n3nnc4cc(C)ccc43)CC2)cc1,.,2,.
CCOC(=O)CN1C(=O)N[C@@H](CCc2ccccc2)[C@@H](C(=O)OC)[C@H]1C,.,1,.
C[C@@H]1CCC[C@@]2(O[C@H](CCO)C[C@H](O)[C@H]2O)O1,.,6,.
Clc1ccc(Cl)c(OCc2cc(-c3ccccc3Cl)on2)c1,.,-13,.
SMILES,HIV RNase H inh-1,RmlC RmlD mix,HIV RNase H inh-2
CCc1cc2c(CN3CCN(C)CC3)cc(=O)oc2cc1O,0,-2,.
CCOC(=O)CNC(=O)c1ccccc1Br,-6,-9,.
Cc1cc(C(=O)Nc2c(F)cc(F)cc2Br)c(C)o1,-9,0,.
CCn1c(=O)cc(SCC(=O)NCCCN2CCN(c3ccc(F)cc3)CC2)c2ccccc21,66*,4,38
COc1ccc(-c2oc3ncn4nc(Cc5ccccc5)nc4c3c2-c2ccc(OC)cc2)cc1,26,84,.
O=c1c2c([nH]c3ccc(Br)cc13)CCCC2,-2,-29,.
CCOC(=O)N1CCN(c2ncnc3c2cnn3-c2ccc(Cl)cc2)CC1,69*,-11,.
COCCCOc1ccnc(CS(=O)c2nc3ccccc3[nH]2)c1C (stereo not drawn),.,-6,.
CCn1c(-c2ccc(F)cc2)n[nH]c1=S,-2,19,.
CCn1c(Cc2ccccc2)nnc1SCC(=O)Nc1nc(C)c(C)s1,64*,-13,12
COc1ccc(C(c2nnnn2C2CCCC2)N2CCc3ccccc3C2)cc1OC (stereo not drawn),-4,-13,.
CCNC(=O)c1c(N)sc2c1CCCCC2,57*,68,.
CCn1c(C)nc2cc(C(=O)NNS(=O)(=O)c3c(C)c(C)cc(C)c3C)ccc21,.,-11,.
CCOC(=O)c1cc(-c2nnc(-c3ccc(Cl)cc3)o2)c(C)nc1C,10,-6,.
O=C(c1cc(-c2cccs2)on1)N1CCN(c2ccc(F)cc2)CC1,-8,11,.
C=CCn1c(SCC(=O)NCc2ccco2)nc2sc3c(c2c1=O)CCCC3,.,-13,.
Cc1cc(C)c2[nH]c(=O)c(C(c3nnnn3C3CCCC3)N3CCOCC3)cc2c1 (stereo not drawn),2,.,.
CC1(C)CC(=O)C=C(NCC(=O)O)C1,10,-10,.
COC(=O)CCCC[C@@H]1SC[C@@H](NC(=O)OC)[C@@H]1NC(=O)OC,.,21,.
Cc1cc2cc(C(c3nnnn3CC3CCCO3)N3CCCc4ccccc43)c(=O)[nH]c2cc1C (stereo not drawn),52*,-11,29
Cc1cc(-c2cc(C(=O)Nc3ccccc3)on2)nc(NC2CCCC2)n1,.,0,.
CCCc1cc(C(=O)Nc2sc(C(C)=O)c(C)c2C(=O)OCC)no1,68*,-10,?
Cc1cc(C)n2nc(SCc3cc(=O)n4c(C)cccc4n3)nc2n1,-3,.,.
CCCCCCCOc1ccc(OC(=O)c2cccnc2)cc1,.,8,.
COc1cc(C2C(C#N)=C(N)Oc3cc(C)n(CCc4ccccc4)c(=O)c32)cc2c1OCO2 (stereo not drawn),77*,-10,28
SMILES,HIV RNase H inh-1,RmlC RmlD mix,HIV RNase H inh-2
CCCSC1=C(C#N)C(c2cc(OC)ccc2OC)CC(=O)N1 (stereo not drawn),-45,12,.
Cc1ccccc1Cn1c(=O)n(Cc2ccco2)c(=O)c2ccccc21,10,-5,.
CN(C(=O)c1ccncc1)c1nnc(-c2cccnc2)s1,-7,.,.
CCCn1c(SCC(=O)NC2CCCCC2C)n[nH]c1=O (stereo not drawn),.,5,.
O=c1[nH]c(Cn2nnc(-c3ccccc3)n2)nc2scc(-c3ccccc3)c12,53*,-15,.
COc1ccc(Cn2nnnc2C(c2cc3cccc(C)c3[nH]c2=O)N2CCOCC2)cc1 (stereo not drawn),54*,5,4
Oc1ccccc1NCC(O)Cn1ccc2ccccc21 (stereo not drawn),78*,-14,29
COCCSc1ccccc1C(=O)Nc1cccnc1,.,1,.
O=C(NC(=S)NCc1ccccc1)C1CCCCC1,.,9,.
Nc1ccc(-c2nc3ccccc3[nH]2)cc1,-1,19,.
COc1ccc(N2CSC3=C(C#N)C(c4cccs4)CC(=O)N3C2)cc1 (stereo not drawn),68*,34,?
O=C(O)C(O)c1ccco1 (stereo not drawn),57*,.,48
O=c1c(-c2ccc3c(c2)OCCO3)coc2c(CN3CCOCC3)c(O)ccc12,-5,13,.
CCC(C(=O)NC1CCCCC1)N(CC1CCCO1)C(=O)CNS(=O)(=O)c1ccc(OC)cc1 (stereo not drawn),-5,-14,.
CC1(C)Cc2c(c(N3CCOCC3)nc3sc(-c4ccc(C(=O)O)o4)c(N)c23)CO1,8,-1,.
C=CCNC(=O)c1c(N)n(-c2ccc3c(c2)OCO3)c2nc3ccccc3nc12,57*,-41,54*
CCC(=O)NCCc1nc2cc(NC(=O)c3ccccc3OC)ccc2n1C,.,-6,.
CCCCn1c(SCC(=O)N2CCCc3ccccc32)nc2c1c(=O)n(C)c(=O)n2C,-6,-5,.
O=C1/C(=N/n2cnnc2)c2ccccc2N1Cc1ccccc1,-17,12,.
